Pf growth 96h: inhibits malaria parasite growth, 96 h; AID 504834; P. falciparum luciferase reporter growth, 96 h; actives 6.9% (n = 320,000); Potency, µM (top dose mostly 28.7 µM), for the others: at the top dose activity change, negative = inhibition, hits mostly inhibitors; further: potency means the concentration at half of the fitted maximal effect; on the % scale 0 is the no-effect control and ±100 the full control effect
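Parasite growth measured via integrated firefly luciferase reporter in P. falciparum. Infected erythrocytes at 2% hematocrit, 0.05% parasitemia final were treated 96 hours at 37 C under 5% CO2, and luminescence was read.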
NS1 inh: inhibitors of influenza NS1 protein function; Potency, µM (titrated, usually from 46.1 µM), for inactives: at the highest dose activity, positive = more growth; actives 0.4% (n = 270,000); calls by dose curve; further: potency means the concentration at half of the fitted maximal effect; actives are rising curves; nearly all actives have a fitted effect of over 50% in size
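S. cerevisiae expressing influenza A NS1, grown in glucose, washed, then diluted 1:100 into pH 6.0 -URA galactose medium with 23 nl compound. Growth recovery read as OD600; NS1-free strain serves as control.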
Cycloheximide cs: counter-screen for Shiga toxin inhibitors: cycloheximide protein synthesis inhibition; cell reporter, cycloheximide protein synthesis inhibition counterscreen; max response, %; AID 2314; actives 12% (n = 300,000); in the data active means max response mostly above about 13%, no sharp cut-off; inactive means mostly below about 14%; further: read at 38.3 µM for the half of the compounds with a filed dose; 0% is about no effect
Giardia FBPA inh: blocks Giardia fructose-bisphosphate aldolase activity; Potency, µM (titrated, usually from 59.6 µM), for the others: at the highest dose activity, negative = inhibition, actives largely listed as inhibitors; purified Giardia FBPA; A8B2U2; actives 0.71% (n = 290,000); further: potency means the concentration at half of the fitted maximal effect; on the % scale 0 is the no-effect control and ±100 the full control effect; nearly all actives have a fitted effect of over 55% in size
Target sequence (A8B2U2 whole entry, looked up): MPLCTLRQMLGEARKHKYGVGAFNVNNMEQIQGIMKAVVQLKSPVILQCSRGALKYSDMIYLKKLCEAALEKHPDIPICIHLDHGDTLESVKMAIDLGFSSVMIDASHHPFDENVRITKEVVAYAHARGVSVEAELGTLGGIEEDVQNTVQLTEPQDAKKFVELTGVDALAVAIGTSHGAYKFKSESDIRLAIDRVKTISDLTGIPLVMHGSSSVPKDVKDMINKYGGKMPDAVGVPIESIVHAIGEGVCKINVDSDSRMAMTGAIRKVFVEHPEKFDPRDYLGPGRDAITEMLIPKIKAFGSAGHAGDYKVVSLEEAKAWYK
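Giardia FBPA (40 nM reagent) was preincubated 10 min at RT with compound (up to 57.5 uM final), then substrate plus GAPDH/TPI/NAD/arsenate coupling system with diaphorase/resazurin was added; resorufin fluorescence (525/598 nm) was read after 20 min.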
Shiga toxin inh: blocks Shiga toxin action in Vero cells. AID 2315. actives 9.2% (n = 290,000). Vero cells, Shiga toxin protein synthesis inhibition reporter. inhibition, % at 38.7 µM; in the data active means inhibition mostly above about 28%, no sharp cut-off; inactive means mostly below about 43%; further: 0% is about no effect
Pf growth 48h: P. falciparum growth inhibition at 48 hours (one generation); P. falciparum luciferase growth in erythrocytes, 48 h; Potency, µM (doses to about 28.7 µM), inactives show top-dose activity change, negative = inhibition, hits mostly inhibitors; actives 5.9% (n = 310,000); further: potency means the concentration at half of the fitted maximal effect; on the % scale 0 is the no-effect control and ±100 the full control effect
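Compounds are pin-transferred into medium, infected erythrocytes (2% hematocrit, 0.1% parasitemia final) are added, and plates sit one parasite generation at 37 C in 5% CO2. Detection reagent is then added and luminescence measured.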
* = called active by the depositor; ? = inconclusive; · = no result given. This is a sample that favours compounds with a hit; in the whole collection about 21% have one here. Unless noted, the call rests on the fitted dose curve; in most records, active means well fitted curve in the direction sought with a large enough effect; inconclusive means small, poorly fitted or top-dose-only effect, or another doubt; inactive means no such curve, though single readings can be large; an effect the other way counts as inactive or inconclusive.

SMILES	Pf growth 96h	NS1 inh	Cycloheximide cs	Giardia FBPA inh	Shiga toxin inh	Pf growth 48h
CCOC(=O)Cn1nc(/C=C/c2ccc(C)cc2)ccc1=O	38%	-9%	8	-6%	28	0%
O=C1CSC(=S)N1c1cccnc1	13µM*	-80%	-2	-16%	-28	·
O=C(OCC#CCSc1nnc(-c2cccc3ccccc23)s1)c1cccs1	8%	·	·	·	·	-12%
CCC(=O)N1CCc2cc(Br)cc(S(=O)(=O)N3CCC(C(=O)NC(C)C)CC3)c21	6%	-6%	-4	1%	-7	6.6µM*
CCSc1nc(N)c2c3c(sc2n1)CCC3	12%	-2%	21*	0%	61*	17%
COc1ccc(OCCOC(=O)CNS(=O)(=O)c2ccc(SC)c([N+](=O)[O-])c2)cc1	19%	·	·	·	·	11%
Cc1occc1-c1nnc(SCC(=O)Nc2ccccc2)n1C(C)c1ccccc1 (stereo not given)	?	-45%	18	1%	51	?
CC(C)(C)C(=O)N1CCN(c2ccc([N+](=O)[O-])c(-n3nc(-c4ccccc4)c4ccccc4c3=O)c2)CC1	9.3µM*	?	-5	1%	24	5.2µM*
Cc1ccc(S(=O)(=O)N(C)C)cc1NC(=O)c1cc(C(C)(C)C)nn1Cc1ccccc1	7.4µM*	4%	4	-16%	-2	?
Cc1nn(CCCC(=O)NCc2ccccc2)c(=O)c2nn(-c3ccccc3)c(C)c12	-2%	-7%	-1	·	-4	?
CCC(C(=O)NC1CC1)n1nc(C)c2c(C)n(-c3ccc(C)cc3)nc2c1=O (stereo not given)	?	9%	-1	0%	-7	-1%
Cc1ccc(NC(=O)Cn2ncc3ccccc32)c(Cl)c1	15%	-3%	52*	7%	55*	-7%
O=C(Nc1ccc(OCC(=O)N2CCOCC2)cc1)c1cccc(Cl)c1	-3%	5%	20	3%	26*	2%
O=[N+]([O-])c1cc(Br)c(Nc2ccccc2)c([N+](=O)[O-])c1	10%	-64%	16	2%	22	0.52µM*
CC(C)c1ccc(Nc2nc(NCc3ccco3)nc(N3CCOCC3)n2)cc1	33%	-55%	2	-5%	-11	13µM*
Cc1onc(-c2ccccc2)c1C(=O)Nc1ccc(S(=O)(=O)N2CCCC2)cc1	-24%	-4%	19*	-8%	34	16%
C=CCc1ccccc1OCC(O)CNC (stereo not given)	1.2µM*	-1%	-3	4%	22	·
COc1ccccc1N1CCN(C(=O)COc2cc(C)cc(C)c2)CC1	0%	·	1	2%	-13	?
COc1cccc(-n2ccnc2SCC(=O)Nc2ccccc2)c1	31%	-79%	8	-18%	-1	-5%
COc1ccc(CNC(=O)N[C@@H](CC(C)C)C(=O)O)cc1OC	12%	2%	-1	3%	-9	4%
CN(CCc1cnn(C)c1)Cc1cn(C)nc1-c1ccc2c(c1)OCCO2	0%	-1%	6	0%	3	24%
COc1ccc(NC(=O)COc2cccc(-n3cnnn3)c2)cc1Cl	43%	·	·	·	·	18%
COc1ccc2c(c1)c(=O)cc(-c1ccccc1)n2C	-3%	3%	22*	-8%	49*	32%
CCc1nc(SCC(=O)NCCc2ccccc2)n[nH]1	25%	1%	-4	0%	2	5%
O=c1c(-c2ccc(F)cc2)nc2cnc(N3CCNCC3)nc2n1-c1ccccc1	·	·	·	15%	·	·
SMILES	Pf growth 96h	NS1 inh	Cycloheximide cs	Giardia FBPA inh	Shiga toxin inh	Pf growth 48h
C[C@@H](CN1C(=O)C(=O)NC[C@@H]1C)NC(=O)CC12CC3CC(CC(C3)C1)C2	15%	-5%	-1	10%	-5	23%
Cc1cc(OCC(=O)N2CCOCC2)c(C(C)C)cc1Cl	·	4%	-2	5%	14	2%
CC1=C(C(=O)NC(C)c2ccccc2)C2(CCC(C)CC2)OC1=O (stereo not given)	6%	1%	1	2%	14	11%
Cc1ccc(N2CC(C(=O)N3CCC(C(=O)NCCCOC(C)C)CC3)CC2=O)cc1 (stereo not given)	?	8%	-2	1%	-9	13%
Cn1c(-c2ccc3ccccc3n2)[n+](C)c2ccccc21	0.93µM*	0%	53*	-7%	72*	?
O=C(Nc1ccccc1)c1cnc[nH]1	27%	2%	30*	2%	67*	104%
COc1ccc(-c2nc3ccccc3n2Cc2ccc(C)cc2)cc1	?	3%	42*	-1%	44*	?
Cc1csc(SCC(=O)NC(C)c2ccc(F)cc2)n1 (stereo not given)	28%	·	-4	0%	-2	14%
CSc1nc(-c2ccccc2)nn1C(=O)c1ccc(C)cc1	37%	-18%	15*	1%	65	31%
COc1ccccc1NC(=O)c1oc2ccc(C)cc2c1C	·	-5%	34*	-4%	101	11%
CCN(CC)CCC(=O)Nc1cccc2c1C(=O)c1ccccc1C2=O	10µM*	-3%	2	-23%	6	-86%
COCCNC(=O)C1Cc2c(ccc3ccccc23)O1 (stereo not given)	46%	-4%	15*	-1%	37	39%
N#C/C(=C\c1cccnc1)c1ccccc1[N+](=O)[O-]	?	-27%	-2	0%	-7	?
COc1ccc(NC(=O)CCCCCn2nnc3ccccc3c2=O)cc1	-17%	-6%	-2	1%	-1	-22%
Cn1c(/C=C/N(Cc2ccccc2)c2ccccc2)c([N+](=O)[O-])c(=O)n(C)c1=O	-11%	4%	4	-2%	6	-19%
COc1cccc(C2C(C(=O)OC(C)C)=C(C)N=c3s/c(=C\c4ccc(C(=O)O)cc4)c(=O)n32)c1 (stereo not given)	?	13%	1	12%	-12	?
COc1ccccc1N1CCN(C(=O)C2CCN(S(=O)(=O)c3ccccc3)CC2)CC1	?	-8%	1	2%	-11	?
Cc1ccc(N(C(=O)C(F)(F)F)C(C(=O)NC2CCCCC2)c2cccs2)cc1 (stereo not given)	?	?	-2	5%	-8	?
CCCc1ccc2oc(C(=O)NCCCN3CCOCC3)c(C)c2c1	?	10%	50*	·	67*	68%
COC(=O)C1=CN(C2CC2)C=C(C(=O)OC)C1c1ccccc1OC	-12%	-5%	-3	2%	-16	12µM*
Cc1nnc(NC(=O)Cc2cccs2)s1	-14%	-1%	-8	1%	-14	12%
CC(C)CCN(C(=O)C1CSC2(C)CCC(=O)N12)c1c(N)n(Cc2ccccc2)c(=O)[nH]c1=O (stereo not given)	2%	·	·	·	·	?
O=C1CSC(=S)N1Cc1cccnc1	18%	-89%	-6	?	-9	-30%
CC1CC[C@@]2(OC1)OC1CC3C4CC[C@H]5CC(O)CC[C@@]5(C)C4CC[C@]3(C)C1C2C (stereo not given in full)	·	·	·	1%	·	·
Clc1ccc(OCc2nc3ccccc3[nH]2)cc1	?	·	32*	-10%	56*	203%
O=C(Cc1ccc(Cl)cc1)NCCCNC(=O)c1cccnc1	1%	1%	13	·	-2	-11%
c1ccc(CSc2nnc(-c3cccnc3)o2)cc1	-21%	-18%	31*	-1%	74*	184%

From PubChem BioAssay
